Results filed as inconclusive are left out. Active and inactive are the calls of the source. Calls follow the shape of the dose curve; as a rule, active = well fitted inhibition curve with a large enough effect; inconclusive = small, poorly fitted or top-dose-only effect; inactive = flat fitted curve, though single readings scatter.

Sequence of Calcium and integrin-binding protein 1 (Homo sapiens) (Q99828 whole entry, looked up): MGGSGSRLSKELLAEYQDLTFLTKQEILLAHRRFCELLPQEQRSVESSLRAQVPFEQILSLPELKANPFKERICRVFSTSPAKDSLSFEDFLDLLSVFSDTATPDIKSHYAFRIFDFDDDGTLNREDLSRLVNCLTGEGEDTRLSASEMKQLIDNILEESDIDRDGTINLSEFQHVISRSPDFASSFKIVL

This assay concerns the target Calcium and integrin-binding protein 1 (Homo sapiens) (UniProt Q99828). Kind of assay: Primary qHTS for Identification of Calcium Integrin Binding Protein 1 (CIB1) Competitor (AID 1508620).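 Also: GST tagged CIB1 binding a fluorescein labelled alphaIIb integrin peptide tracer; top concentration of the series differs between compounds.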 The settings on record: CIB1-GST / FITC-alphaIIb peptide fluorescence polarization; series mostly up to 114 µM. The text has this: Assay Provider: Ulhas P. Naik, PhD Sidney Kimmel Medical College Thomas Jefferson University, Philadelphia, PA Primary function of platelets is to maintain hemostasis. At the site of vascular injury, platelets adhere to adhesive proteins such as collagen and von Willebrand factor. Adherent platelets are activated and generate soluble platelet agonists such as thrombin, ADP and thromboxane A2. Following exposure of circulating platelets to these agonists, results in platelet shape change, granule secretion and activation of platelet integrin alphaIIb-beta3. Ligand binding to activated integrin alphaIIb-beta3 triggers outside-in signaling, leading to platelet aggregation, stabilization of platelet plug, and clot retraction. Upon atherosclerotic plaque rupture also causes platelet plug formation, which underlies a number of cardiovascular diseases such as myocardial infraction and stroke. A number of anti-platelet drugs such as aspirin, clopidogrel, prasugrel, vorapaxar, and eptifibatide are currently available to prevent the thrombotic complications. However, these anti-platelet agents have several limitations including inherent variability in individual responses, developing resistance, and serious bleeding side effects. For these reasons they are not suitable for long-term protection. Based on the experiences with current anti-platelet drugs, it appears that the most useful therapeutic approach is to intersect the secondary responses such as integrin outside-in signaling or recruitment of platelets by TxA2 and secreted ADP. Compounds, which can largely preserve the primary hemostatic function of platelets but inhibit secondary response will be most desired therapeutic agents for treatment of cardiovascular disease. CIB1 is a calcium integrin binding protein, which specifically interact with the alphaIIb subunit of integrin alphaIIb-beta3. Binding of CIB1 to alphaIIb regulates the outside-in signaling in platelets, which is needed for thrombus stabilization and thrombus growth. […] Therefore, we propose that discovery of a small molecule that can prevent the association of CIB1 and alphaIIb-beta3 will be a potential anti-platelet agent that can block the thrombus formation without undue effect on hemostasis. Reference: [1] Naik MU, Nigam A, Manrai P, et al. CIB1 deficiency results in impaired thrombosis: the potential role of CIB1 in outside-in signaling through integrin alpha IIb beta 3. J Thromb Haemost.
PROTOCOL TABLES SEQUENCE No. (1, 2, 3, etc.); […] (e.g., Cells, Incubation, Reagent, etc.); VALUE and DESCRIPTION. 1; Reagent; 3 uL; Protein or buffer (4/3x) 2; Compound; 46 nL; Control inhibitor / compound library 3; Time; 15 min; Room temperature incubation 4; Reagent; 1 uL; Fluorescent labeled peptide (4x) 5; Time; 1000 rpm; Centrifuge 6; Time; 15 min; Room temperature incubation 7; Detection; Ex 480/ Em 540; ViewLux Fluorescence Read NOTES (numbers refer to sequence above) 1; Protein Mixture: C1B1-GST (final concentrations of 1 uM). […] 3; Room temperature incubation. 4; Fluorescent Labeled Peptide: FITC-aIIb (final concentration of 100 nM). Sequence of alphaIIb peptide: Acetyl-[…]-FITC (purity is 95.83%). 5; Centrifuge 1000 rpm (164 g) for 15 seconds. 6; Room temperature incubation. 7; ViewLux Fluorescent Polization Read: excitation = 480(20) / emission = 540(25) S and P; FITC Dichroic mirror.
Take `CC[C@H](C)[C@H](N)C(=O)O`: the outcome was inactive.

Regarding `CN1CCCN=C1COC(=O)C(O)(c1ccccc1)C1CCCCC1` (stereo not given), the result was inactive.

Regarding `CCOc1cc(NC(C)=O)ccc1C(=O)OC`, the result was inactive.

Consider `O=C(O)C(S)C(S)C(=O)O` (stereo not given), for which the result was inactive.

Consider `CC(=O)SC[C@@H](Cc1ccccc1)C(=O)NCC(=O)OCc1ccccc1`, for which the result was inactive.

On to `CC(CN(C)C)C(C)(O)Cc1ccc(Cl)cc1` (stereo not given), for which the outcome was inactive.

Take `C[C@@H](N)C(=O)O`: the outcome was inactive.

Turning to `Cc1c(N(C)C)c(=O)n(-c2ccccc2)n1C`, the outcome was inactive.

`COc1ccccc1Oc1c(NS(=O)(=O)c2ccc(C(C)(C)C)cc2)nc(-c2ncccn2)nc1OCCO`: the result was inactive.

For the compound `Cc1c(NC(C)C)c(=O)n(-c2ccccc2)n1C`, the result was inactive.

Consider `CC(=O)N[C@H]1[C@H]([C@H](O)[C@H](O)CO)OC(C(=O)O)=C[C@@H]1N=C(N)N`, for which the result was inactive.

For the compound `C[C@@H]1O[C@@H](OC[C@H]2O[C@@H](Oc3c(-c4ccc(O)c(O)c4)oc4cc(O)cc(O)c4c3=O)[C@H](O)[C@@H](O)[C@@H]2O)[C@H](O)[C@H](O)[C@H]1O`, the result was inactive.

For `C[N+](C)(C)CC(O)CC(=O)[O-]` (stereo not given), the result was inactive.

In the case of `Nc1ncnc(Nc2ccccc2)n1`, the outcome was inactive.

In the case of `CC(C)NC[C@@H](O)COc1ccc(CC(N)=O)cc1`, the outcome was inactive.

`N[C@@H](Cc1ccc(O)cc1)C(=O)O`: the outcome was inactive.

`O=C(O)c1ccc[n+]([O-])c1`: the result was inactive.

For the compound `O=C(Cn1ccnc1[N+](=O)[O-])NCc1ccccc1`, the outcome was inactive.

On to `COc1nccnc1NS(=O)(=O)c1ccc(N)cc1`, for which the result was inactive.

Consider `CC(=O)[C@@]1(O)CC[C@H]2[C@@H]3C[C@H](C)C4=CC(=O)C=C[C@]4(C)[C@@]3(F)[C@@H](O)C[C@@]21C`, for which the result was inactive.

For `CCN(CC)C(=O)c1cccc(C)c1`, the outcome was inactive.

For the compound `CC1CCc2cc(F)cc3c(=O)c(C(=O)O)cn1c23` (stereo not given), the outcome was inactive.

Turning to `CCOC(=O)OC(C)OC(=O)[C@@H]1N2C(=O)[C@@H](NC(=O)[C@H](N)c3ccccc3)[C@H]2SC1(C)C` (stereo not given in full), the outcome was inactive.

With `COC(=O)c1cccnc1`, the outcome was inactive.

With `COCC(=O)Nc1c(I)c(C(=O)NCC(O)CO)c(I)c(C(=O)N(C)CC(O)CO)c1I` (stereo not given), the result was inactive.

In the case of `O=C1C(c2[nH]c3ccccc3c2O)=Nc2ccccc21`, the outcome was inactive.

On to `CN[C@@H]1[C@H](O)[C@H](NC)[C@H]2O[C@@]3(O)C(=O)C[C@@H](C)O[C@H]3O[C@@H]2[C@H]1O`, for which the result was inactive.

On to `COc1ccccc1OC(=O)Oc1ccccc1OC`, for which the result was inactive.

As to `CCc1cccc(CC)c1NC(=O)CN(CC(=O)O)CC(=O)O`, the outcome was inactive.

For the compound `CC(=O)Oc1cccc(O)c1`, the result was inactive.

As to `CC(=O)Nc1ccc(OCCOCCOc2ccc(NC(C)=O)cc2)cc1`, the outcome was inactive.

Take `O=C(O)Cc1cn(-c2ccccc2)nc1-c1ccc(Cl)cc1`: the result was inactive.

Turning to `Nc1ncnc2c1ncn2[C@@H]1O[C@H](COP(=O)(O)O)[C@@H](O)[C@H]1O`, the outcome was inactive.

Turning to `O=C1c2ccccc2C(=O)C1c1ccc(Br)cc1`, the outcome was inactive.

Turning to `CC[C@]12CCCN3CCc4c(n(c5ccccc45)[C@@](O)(C(=O)OC)C1)[C@@H]32`, the outcome was inactive.

Take `Cc1c(Cn2ccnc2)c2ccccc2n1CCC(=O)O`: the result was inactive.

For the compound `Cc1cccc(C(=O)O)c1O`, the result was inactive.

For `O=C(O)CCCc1ccccc1`, the outcome was inactive.

`CCCNC(C)C(=O)Nc1c(C)csc1C(=O)OC` (stereo not given): the outcome was inactive.

For the compound `NS(=O)(=O)c1cc(C2(O)NC(=O)c3ccccc32)ccc1Cl` (stereo not given), the result was inactive.

The values above are taken from PubChem BioAssay (NCATS).
